Reference: PubChem BioAssay
The source made the active and inactive calls. Unless noted, the rule behind the calls is not given here.

Tests used:
[1] = test system: XIP peptide (Xip251-270) binding; assay: XIP fragment 251-270 binding compounds – biochemical, small-molecule microarray, fluorescence 635/667 nm, 0.1 µg/mL protein, primary screen (AID 1182); settings: fluorescent protein binding, 635 nm, higher = more signal, called active from +8 up or from −8 down
XIP peptide (Xip251-270) = assay: compounds binding XIP fragment 251-270 – biochemical, small-molecule microarray, fluorescence 635/667 nm, 0.5 µg/mL protein, primary screen (AID 1183); settings: fluorescence 635 nm, higher = more signal
[2] = blood-stage malaria parasite viability loss – strain 3D7, DAPI fluorescence, 100 nL, primary screen (AID 1184);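 note: parasites grown inside human red blood cells in medium with human serum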; settings: P. falciparum 3D7 growth, 3 d, higher = more signal
[3] = target: Homeobox protein Hox-A13 (Mus musculus) (UniProt Q62424); assay: disruptors of Hoxa13 oligonucleotide interaction – biochemical, fluorescence polarization, labeled oligonucleotide, primary screen (AID 1185); settings: Hoxa13:DNA binding, 15 min, higher = more signal, called active from +8 up or from −8 down
Homeobox protein Hox-A13 (Mus musculus), sequence (Q62424 whole entry, looked up): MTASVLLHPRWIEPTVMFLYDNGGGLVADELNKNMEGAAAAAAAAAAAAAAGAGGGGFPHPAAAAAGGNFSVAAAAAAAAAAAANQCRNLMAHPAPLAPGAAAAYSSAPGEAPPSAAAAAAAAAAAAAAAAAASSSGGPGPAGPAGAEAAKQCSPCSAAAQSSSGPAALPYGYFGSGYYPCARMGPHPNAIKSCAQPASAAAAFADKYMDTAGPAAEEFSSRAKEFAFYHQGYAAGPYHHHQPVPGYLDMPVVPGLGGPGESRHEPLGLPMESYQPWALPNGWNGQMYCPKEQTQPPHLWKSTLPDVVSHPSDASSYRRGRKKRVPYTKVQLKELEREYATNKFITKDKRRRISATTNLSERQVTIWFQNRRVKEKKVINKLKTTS

[4] = blockers of DNA damage checkpoint Chk1 activation – imaging, HeLa, hydroxyurea, phospho-Chk1 antibody, percent positive cells, primary screen (AID 1186); settings: hydroxyurea-induced phospho-Chk1 immunofluorescence imaging, higher = more signal
[5] = blockers of DNA damage checkpoint Chk1 activation – imaging, HeLa, hydroxyurea, phospho-Chk1 nuclear intensity, primary screen (AID 1187); settings: hydroxyurea-induced phospho-Chk1 immunofluorescence imaging, higher = more signal

Row | SMILES | composite z-score [1] | composite z-score (XIP peptide (Xip251-270)) | z-score [2] | z-score [3] | z-score [4] | z-score [5]
1 | CN1C(=O)C2C=CC(C(O)COCc3ccccc3)N(N(c3ccccc3)c3ccccc3)C2C1=O (stereo not drawn) | 0.441 (inactive) | 0.74 | -0.144 | -0.885 (inactive) | -0.0138 (inactive) | -0.35 (inactive)
2 | CCOC(=O)[C@H]1[C@@H]2C(=O)N3CCC[C@H]3[C@H](O[Si](C(C)C)(C(C)C)C(C)C)[C@H]2C=C2CCN(S(=O)(=O)c3ccc(C)cc3)C[C@H]21 | 0.0514 (inactive) | 0.589 | -2.23 | -4.48 (inactive) | 0.186 (inactive) | -0.0427 (inactive)
3 | COc1ccc(CCN2C(=O)[C@@]3(Cc4ccccc42)c2ccccc2C(=O)N(Cc2ccccc2OC)[C@H]3c2ccc(CO)cc2)cc1 | -0.22 (inactive) | 0.425 | -1.39 | -0.208 (inactive) | -0.154 (inactive) | 0.0689 (inactive)
4 | COc1cc2c(cc1OC)CN(C(=O)[C@@H]1[C@H]3C(=O)O[C@H](c4ccccc4)[C@H](c4ccccc4)N3[C@H](c3ccc(OCCO)cc3)[C@@]13C(=O)Nc1ccccc13)CC2 | 0.675 (inactive) | 0.742 | -1.77 | -8.07 (active) | -0.118 (inactive) | -0.256 (inactive)
5 | COc1ccc(C(O)C2C=CC3C(=O)N(c4ccccc4)C(=O)C3N2Nc2ccc([N+](=O)[O-])cc2)cc1 (stereo not drawn) | 0.584 (inactive) | 0.797 | -0.906 | -3.98 (inactive) | 0.895 (inactive) | -0.355 (inactive)
6 | COC(=O)[C@H](Cc1ccccc1)N1CC(/C=C/C2CC2)=C[C@H]1[C@H](O)Cc1ccccc1 | 0.444 (inactive) | 0.337 | -1.65 | -5.54 (inactive) | -0.45 (inactive) | -0.749 (inactive)
7 | COc1ccc([Si](C)(C)[C@H]2[C@H](CCn3cc([C@H](O)c4ccccc4)nn3)O[C@@]3(C(=O)N(Cc4ccc(N5C(=O)c6cccc7cccc5c67)cc4)c4ccccc43)[C@@H]2C)cc1 | 0.784 (inactive) | 0.199 | -1.59 | -0.717 (inactive) | -0.283 (inactive) | -0.162 (inactive)
8 | COC(=O)[C@@]1(Cc2ccc(F)cc2)[C@H]2c3cc(C(=O)N(C)C)n(CCc4ccc(O)c(OC)c4)c3C[C@H]2CN1C(=O)c1ccccc1 | -0.327 (inactive) | -0.277 | 0.845 | -0.562 (inactive) | -0.47 (inactive) | -0.964 (inactive)
9 | Cc1ccc(S[C@]2(C(=O)NCCCN(C)C)CC(=O)N(C3CCCCC3)[C@@H]2c2ccc(CO)cc2)cc1 | 0.332 (inactive) | 0.0388 | -1.54 | -1.9 (inactive) | 0.487 (inactive) | 0.866 (inactive)
10 | COC(=O)Cn1c(C(=O)N(C)C)cc2c1C[C@H]1CN(C(=O)c3ccccc3)[C@@](Cc3ccc(F)cc3)(C(=O)OC)[C@@H]21 | 1.69 (inactive) | -0.196 | -0.0793 | -4.28 (inactive) | 0.927 (inactive) | 1.08 (inactive)
11 | COCC1=C2[C@@H](CCc3ccccc3)OB(O)C[C@@H]2[C@@H]2C(=O)C=CC(=O)[C@@H]2C1 | 0.796 (inactive) | -0.154 | -1.28 | -6.27 (inactive) | 0.162 (inactive) | 0.398 (inactive)
12 | O=C1OCCC/C=C\[C@H]2OC34C=CCN(CCN5CCOCC5)C(=O)[C@H]3N(CCCCCCO)C(=O)[C@@H]4C12 (stereo partly drawn) | 3.43 (inactive) | 0.299 | -0.282 | -6.22 (inactive) | -0.039 (inactive) | 0.587 (inactive)
13 | COc1ccc(-c2cc3c(c(CCc4ccccc4)n2)[Si](C(C)C)(C(C)C)OC3)cn1 | -0.406 (inactive) | -0.251 | -0.118 | -2.5 (inactive) | -0.0328 (inactive) | 0.236 (inactive)
14 | CC(C)N1C(=O)C[C@@](C(=O)NCCCN(C)C)(c2ccc([N+](=O)[O-])cc2)[C@H]1c1ccc(CO)cc1 | -0.324 (inactive) | 0.51 | 0.0784 | -2.62 (inactive) | 0.414 (inactive) | 0.273 (inactive)
15 | COc1ccc([Si](C)(C)[C@H]2[C@H](CCO)O[C@@]3(C(=O)N(Cc4cccc(N5C(=O)COc6ccccc65)c4)c4ccccc43)[C@@H]2C)cc1 | 0.595 (inactive) | 0.649 | -2.8 | -1.2 (inactive) | -0.327 (inactive) | 0.208 (inactive)
16 | C=C(CCCC)/C(=C/C[C@@H](OC(=O)c1ccncc1)c1ccccc1OCCO)c1cnc2ccccc2c1 | 0.0648 (inactive) | 0.647 | -3.02 | -3.49 (inactive) | 0.294 (inactive) | -0.0646 (inactive)
17 | COC(=O)c1c(CC[C@@H](CO)NC(=O)N[C@H](Cn2cc(C3(O)CCCCC3)nn2)C(C)C)oc(C(C)=O)c1C(=O)OC | 0.0887 (inactive) | 0.837 | -2.24 | -1.69 (inactive) | 0.303 (inactive) | 0.608 (inactive)

Row | SMILES | composite z-score [1] | composite z-score (XIP peptide (Xip251-270)) | z-score [2] | z-score [3] | z-score [4] | z-score [5]
18 | O=C(NCC(F)(F)F)[C@@H]1c2ccccc2C(=O)N(Cc2ccc(OC(F)(F)F)cc2)[C@H]1c1ccc(CO)cc1 | 0.21 (inactive) | 0.235 | -0.828 | -3.13 (inactive) | -0.263 (inactive) | -0.383 (inactive)
19 | C=CC1c2cc(O)c(OC)cc2CCN1Cc1cc2c(cc1Br)OCO2 (stereo not drawn) | 1.31 (inactive) | 0.962 | -2.14 | -5.73 (inactive) | -0.103 (inactive) | -0.0965 (inactive)
20 | C[N+](C)(C)CCCCCCNC(=O)[C@H]1C[C@H]2C(=O)NCC(=O)N2[C@H]1c1ccc(O)cc1 | 0.537 (inactive) | 0.815 | 0.089 | -2.39 (inactive) | -0.458 (inactive) | -0.132 (inactive)
21 | C=CCN1Cc2ccccc2[C@H]2OC(c3ccc(OCCCO)cc3)=N[C@@]2(CC=C)C1=O | 0.808 (inactive) | 0.746 | -2.15 | -3.06 (inactive) | -0.39 (inactive) | -0.0236 (inactive)
22 | O=C1OCC=C[C@H]2OC34C=CCN(Cn5nnc6ccccc65)C(=O)[C@H]3N(CCCO)C(=O)[C@@H]4[C@@H]12 (stereo partly drawn) | 0.206 (inactive) | 0.155 | -1.88 | -1.9 (inactive) | -0.242 (inactive) | -0.228 (inactive)
23 | C=CCOC(=O)[C@H]1[C@@H]2C(=O)O[C@@H](c3ccccc3)[C@@H](c3ccccc3)N2[C@@H](c2ccc(OCCOC(=O)[C@H]3C[C@H]4C(=O)N[C@@H](CC(C)C)C(=O)N4[C@H]3c3cccc(OCCO)c3)cc2)[C@]12C(=O)Nc1ccc(I)cc12 | 0.124 (inactive) | 0.694 | -1.79 | 0.344 (inactive) | -0.592 (inactive) | -1.19 (inactive)
24 | COCCCNC(=O)[C@@]1(Sc2ccc(C)cc2)CC(=O)N(C2CCCCC2)[C@@H]1c1ccc(CO)cc1 | -0.0795 (inactive) | 0.421 | -0.715 | -3.21 (inactive) | 0.317 (inactive) | 0.592 (inactive)
25 | COc1ccc(CCNC(=O)[C@@]2(Sc3ccc(C)cc3)CC(=O)N(C3Cc4ccccc4C3)[C@@H]2c2ccc(CO)cc2)cc1 | 0.984 (inactive) | 0.703 | -1.89 | 0.563 (inactive) | -0.341 (inactive) | -0.452 (inactive)
26 | C[N+](C)(C)CCCC[C@@H]1NC(=O)[C@H]2C[C@@H](C(=O)NCCCCCCN)[C@@H](c3ccc(O)cc3)N2C1=O | -0.465 (inactive) | 0.825 | -0.104 | -1.61 (inactive) | 0.181 (inactive) | 0.0555 (inactive)
27 | COc1ccc(NC(=O)O[C@H]2[C@H](OC(=O)Nc3ccccc3)[C@H](OC(=O)Nc3ccccc3)[C@@H](OC)O[C@@H]2CO)cc1 | 0.635 (inactive) | 0.934 | -2.37 | -6.24 (inactive) | 0.131 (inactive) | 0.288 (inactive)
28 | CC(C)C(=C=CC[C@H](O)c1cccc(OCCO)c1)C[C@H](O)c1cc(Cl)cc(Cl)c1O | -0.41 (inactive) | 0.594 | -0.487 | -4.22 (inactive) | -0.568 (inactive) | 0.228 (inactive)
29 | COCCOC(=O)N1C(=O)[C@@]2(c3cc(C#CC4=CCCCC4)ccc31)[C@H](c1ccc(OCCO)cc1)N1[C@H](c3ccccc3)[C@H](c3ccccc3)OC(=O)[C@H]1[C@@H]2C(=O)NC[C@H](O)c1ccccc1 | 0.575 (inactive) | 0.622 | -2.1 | 1.86 (inactive) | 0.107 (inactive) | 0.576 (inactive)
30 | COc1ccc([Si](C)(C)[C@@H]2[C@@H](CC(=O)N3Cc4ccccc4C[C@H]3CO)O[C@]3(C(=O)N(Cc4cccc(N5C(=O)c6cccc7cccc5c67)c4)c4ccccc43)[C@H]2C)cc1 | 1.26 (inactive) | 0.574 | -2.59 | -1.47 (inactive) | 0.115 (inactive) | -0.0849 (inactive)
31 | O=C1C2C=CC(C(O)c3ccc(F)cc3)N(n3cnnc3)C2C(=O)N1Cc1ccccc1 (stereo not drawn) | 0.34 (inactive) | 0.854 | -1.09 | -0.994 (inactive) | 0.0044 (inactive) | -1.28 (inactive)
32 | COc1ccc([Si](C)(C)[C@H]2[C@H](CC(=O)N(CCO)Cc3ccccc3)O[C@@]3(C(=O)N(Cc4cccc(N5CCOC5=O)c4)c4ccccc43)[C@@H]2C)cc1 | 0.114 (inactive) | 0.77 | -2.69 | -2.33 (inactive) | -0.178 (inactive) | -0.157 (inactive)
33 | C=CCOC(=O)[C@H]1[C@@H]2C(=O)O[C@@H](c3ccccc3)[C@@H](c3ccccc3)N2[C@@H](c2ccc(OCCOC(=O)[C@@H]3C[C@@H]4C(=O)N5CCC[C@H]5C(=O)N4[C@@H]3c3ccc(O)cc3)cc2)[C@]12C(=O)Nc1ccc(I)cc12 | 0.773 (inactive) | 0.787 | -1.64 | 2.54 (inactive) | 0.651 (inactive) | 0.571 (inactive)
